From PubChem BioAssay AID652039 (The Scripps Research Institute Molecular Screening Center, 2013) come the findings set out here.

Screen size: about 370,000 compounds; about 3,300 (0.89%) were called active. Shown is part of a subset that was picked to be rich in actives. A number with no mark means an inactive call.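 Rule for the calls: active = activation above the mean of all tested compounds plus 3 SD, computed per campaign excluding outliers beyond control limits (cut at about 13% in these data); inactive = the rest.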

The target of the assay is Kallikrein-7 (Homo sapiens) (UniProt P49862). In words: activation of human kallikrein-7 proenzyme – biochemical, fluorescence intensity, primary screen (AID 652039). The settings on record: purified proKLK7, EDANS-DABCYL substrate fluorescence; at 7 µM; active compounds read high; 100% is mature enzyme control, 0% vehicle.
Kallikrein-7 (Homo sapiens), sequence (P49862 whole entry, looked up): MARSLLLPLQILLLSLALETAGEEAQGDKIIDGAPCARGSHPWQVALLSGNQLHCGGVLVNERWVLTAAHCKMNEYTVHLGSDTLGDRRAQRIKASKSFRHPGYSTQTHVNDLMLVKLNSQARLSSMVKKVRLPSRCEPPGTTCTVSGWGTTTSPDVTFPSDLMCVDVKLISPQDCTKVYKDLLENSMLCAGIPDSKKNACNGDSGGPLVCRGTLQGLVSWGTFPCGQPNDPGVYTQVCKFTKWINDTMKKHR
As for `CCCCN1CCN(C(=O)c2ccc3c(c2)NC(=O)C(C)(C)O3)CC1`, the activation was 0.18%.
As for `CC(=O)Nc1ccc(S(=O)(=O)Nc2ccc(-c3ccc4nnc(C)n4n3)cc2)cc1`, the activation is 0.05%.
As to `CCOc1cc(C2C(C(=O)OC)=CN(C3CCCC3)C=C2C(=O)OC)cc(Br)c1O`, the activation was -0.82%.
The value for `COc1ccc(-c2cn3cccnc3n2)cc1` was 73.9% (active); that for `CC(C)[C@H](NC(=O)Nc1ccc(S(N)(=O)=O)cc1)C(=O)O` was -0.23%; that for `Cc1nc2ccc(C(=O)N3CCN(C(=O)C(C)(C)C)CC3)cc2n1C1CCCC1` was -0.33%.
Regarding `O=C1NC(c2cccc(Cl)c2)Nc2ccccc21` (stereo not drawn), the activation is 13.9% (active).
For the compound `CCc1cc(=O)oc2c(C)c(OCC(=O)NCCN3CCOCC3)ccc12`, the activation is 1.04%.
As for `Cc1ccccc1NC(=O)COC(=O)c1ccc(Sc2ncn[nH]2)c([N+](=O)[O-])c1`, the activation was 0.34%.
For the compound `FC(F)(F)Oc1ccc(-c2cn3cccnc3n2)cc1`, the activation was 34.6% (active).
Then `Clc1ccc(-n2c(SC/C=C/c3ccccc3)nnc2-c2ccco2)cc1`, with 0.14%; and `CCn1c2ccccc2c2cc(NC(=O)CSc3nnc(-c4ccccc4)n3-c3ccc(C)cc3)ccc21`, with -0.54%; and `Cc1ccc(S(=O)(=O)N2CCC(C(=O)OCC(=O)N3CC(=O)Nc4ccccc43)CC2)cc1`, with 0.15%.
On to `COc1ccc(-c2cc3ccc(OCc4nn[nH]n4)cc3oc2=O)cc1`, for which the activation is 75.6% (active).
As to `CCCCCCNC(=O)O[C@H]1CN(C(=O)OC(C)C)N(C(=O)OC(C)C)[C@@H]2CN(S(=O)(=O)c3ccc(C)cc3)C[C@]12O`, the activation was -0.38%.
In the case of `CCOC(=O)C1CCCN(C(=O)c2cccc(S(=O)(=O)N3CCOCC3)c2)C1` (stereo not drawn), the activation is -0.32%.
As to `N#Cc1cnn2cc(CCN3CCOCC3)c(-c3ccc(F)cc3)nc12`, the activation is 11.7%.
In the case of `COC(=O)[C@H](C(C)C)N(CCCc1cn(Cc2ccccc2)nn1)S(=O)(=O)c1ccc(F)cc1Br`, the activation is -0.13%.
In the case of `COc1ccc(C2=CC(c3cccc(OC)c3)n3nnnc3N2)cc1` (stereo not drawn), the activation is 42.3% (active).
Consider `Cc1ccc(Cn2cc(CN3[C@@H](C)COc4cc(Br)ccc4S3(=O)=O)nn2)cc1`, for which the activation is 0.74%.
Turning to `COc1ccccc1C(=O)NC1CCCCN(C(C)C)C1=O` (stereo not drawn), the activation was 0.9%.
The value for `COC(=O)[C@H](C(C)C)N1CCc2nnn(Cc3ccc(C)cc3)c2-c2ccccc2S1(=O)=O` was -0.1%; that for `Cc1[nH]c(=O)c(C(=O)/C=C/c2ccccc2)c2c1CCCC2` was -0.01%.
